Source: PubChem (several laboratories)
CCHF vOTU inh-1: blocks the CCHF virus ovarian tumor domain protease | CCHFV vOTU protease, Pep-AMC fluorescence | inhibition, % at 11.5 µM | 0.55% of 370,000 active; further: 0% = vehicle wells with enzyme and 100% = no enzyme wells
RecA splice inh: inhibitors of M. tuberculosis RecA intein splicing; P9WHJ3; inhibition, % (no concentration beside the values); cell-free RecA intein splicing, fluorescence; 0.75% of 290,000 active; in the data active means inhibition above about 30%;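 further: 0% = vehicle wells and 100% = reference inhibitor control wells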
GDH-TPI counter: inhibits GDH-TPI coupling enzymes, artifact for Mtb FBA screen. GDH-TPI coupled enzyme counterscreen, NADH absorbance. inhibition, % at 4.8 µM. 1.2% of 360,000 active. AID 588335;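 further: 0% = DMSO wells and 100% = wells lacking the enzyme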
SARS 3CLpro inh: SARS-CoV 3CLpro protease inhibition. P0C6X7. recombinant SARS-CoV 3CLpro, quenched FRET peptide cleavage. inhibition, % at 6 µM. 0.14% of 290,000 active. AID 1706; in the data active means inhibition above about 12%
DUSP3 inh: DUSP3 (human) phosphatase inhibition; P51452; recombinant VHR phosphatase, pNPP absorbance; inhibition, % at 13.3 µM; 0.52% of 290,000 active; in the data active means inhibition above about 50%
Target sequence (P51452 whole entry, looked up): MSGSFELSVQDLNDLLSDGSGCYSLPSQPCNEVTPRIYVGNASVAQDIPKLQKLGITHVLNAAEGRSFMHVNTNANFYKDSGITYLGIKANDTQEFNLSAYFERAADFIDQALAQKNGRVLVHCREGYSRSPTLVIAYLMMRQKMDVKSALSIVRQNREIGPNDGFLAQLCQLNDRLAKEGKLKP
FBA Mtb inh: inhibitors of M. tuberculosis fructose-bisphosphate aldolase; purified M. tuberculosis FBA, fluorescence read-out; inhibition, % at 1 µM; 2.3% of 360,000 active; AID 588726; in the data active means inhibition above about 27%;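 further: 0% = vehicle and 100% = reference inhibitor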
Target sequence (P9WQA3 whole entry, looked up): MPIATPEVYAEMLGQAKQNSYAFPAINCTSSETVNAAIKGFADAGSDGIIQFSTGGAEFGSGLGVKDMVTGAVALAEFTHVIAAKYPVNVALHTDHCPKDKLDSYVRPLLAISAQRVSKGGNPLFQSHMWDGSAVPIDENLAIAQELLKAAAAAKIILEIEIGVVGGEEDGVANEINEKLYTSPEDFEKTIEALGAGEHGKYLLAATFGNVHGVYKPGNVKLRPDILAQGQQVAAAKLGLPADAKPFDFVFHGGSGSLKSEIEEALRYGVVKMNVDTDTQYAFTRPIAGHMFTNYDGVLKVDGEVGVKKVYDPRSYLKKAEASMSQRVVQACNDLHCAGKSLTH
CCHF vOTU inh-2: confirmation of CCHF virus vOTU protease inhibitors; AID 686976; inhibition, % at 11.5 µM; 17% of 1,900 active; Recombinant CCHFV vOTU, Pep-AMC fluorescence; shares compounds with CCHF vOTU inh-1
The depositor's hits bear a star; · = not tested or not shown. Rows were chosen to be rich in hits. Some 4.7% of all compounds tested hit in one or more screens of this group. Unless noted, no stated cut-off is given here; in the data, active means inhibition above about 30%; inactive means the rest.

SMILES	CCHF vOTU inh-1	RecA splice inh	GDH-TPI counter	SARS 3CLpro inh	DUSP3 inh	FBA Mtb inh	CCHF vOTU inh-2
COc1ccc(NC(=O)CN(C)CC(=O)NC(=O)NC2CCCCC2)cc1	38*	·	6	·	·	-2	-18
CCn1c(COc2ccc(C)cc2)nnc1SCC(=O)Nc1ccccc1-c1ccccc1	12	·	·	·	·	·	·
Cc1cccc([N+](=O)[O-])c1NC(=O)CSc1nnc2ccccn12	7	·	11	·	·	6	·
Cn1nnnc1Sc1ncnc2scc(-c3ccc(Cl)cc3)c12	1	·	-2	·	·	2	·
CN(C)c1ccc(C(=O)C=Cc2ccc([N+](=O)[O-])cc2)cc1	17	·	-4	·	·	-2	·
CC(NC(=O)CS(=O)(=O)c1ccccc1)c1ccccc1 (configuration not stated)	36*	3	1	-1	12	0	-25
CCOC(=O)C1=C(C)OC(=CC=Cc2ccccc2)C1=O	30*	·	10	·	·	0	-9
Cc1ccc2c(c1)C(=O)C(=O)N2c1ccc(C(F)(F)F)cc1	30*	·	-11	·	·	2	-9
CC1(C)CC2CC(C)(CN2C(=O)COC(=O)c2ccccc2C(F)(F)F)C1 (configuration not stated)	33*	·	-4	·	·	-2	16
COc1cccc(CNC(=O)[C@H]2CCCN2C(=O)[C@H]2CCCN2C(=O)N2CCCCC2)c1	0	·	·	·	·	·	·
O=C(Nc1c(-c2ccc3c(c2)OCO3)[nH][nH]c1=O)c1cccc(C(F)(F)F)c1	34*	·	·	·	·	0	-9
CCOC(=O)N=Nc1c2ccccc2c2nc3no[nH]c3nc12	59*	·	13	1	26	-1	86*
COC(=O)[C@@]12C[C@@H](CC(=O)NCCC(C)C)C(=O)N(CCc3ccc(OC)c(OC)c3)C1=CCC(C)(C)C2	30*	·	·	·	·	·	2
O=C(NNC(=O)C1CCC1)c1ccc(F)cc1	-3	·	9	·	·	2	·
COc1cc(OC)cc(-c2c(-c3cccs3)c3cc(Br)ccc3n2C)c1	31*	·	14	·	·	4	-28
CCCCCCCCN1C(=O)[C@@H](CC(=O)N2CCN(C(=O)c3ccco3)CC2)C[C@@]2(C(=O)OC)C1=C[C@H](C(C)C)O[C@@H]2C1CC1	32*	·	·	·	·	·	26
CC(=Nc1ccc(Cl)cc1N)c1c(O)cc(C)oc1=O	16	·	·	·	·	·	·
COc1ccc(/C=N/NC(=O)c2[nH]c3ccc(Br)cc3c2-c2ccccc2)cc1	-11	-15	21	1	-4	4	·
CC1=C(C(=O)N(C)C)CC(CC(=O)NCc2cccc3ccccc23)C(=O)N1CCCN1CCCC1=O (configuration not stated)	36*	·	7	·	·	2	-22
CC(OC(=O)c1cccc(-n2cnnn2)c1)C(=O)Nc1cccc(Cl)c1 (configuration not stated)	-5	1	-9	·	·	-2	·
O=C(Nc1nnc(S(=O)(=O)N2CCCCC2)s1)c1cccc(Br)c1	·	0	10	4	-2	0	·
O=C(NCc1cccnc1)c1cc(C2CCCCN2C(=O)c2ccc3ccccc3c2)on1 (configuration not stated)	1	·	1	·	·	4	·
O=C(Nc1ccccc1Cl)OC1CCCCC1	7	0	-3	4	28	-1	·
CC(C)CC(=O)N1CC=CC[C@@H](c2ccc(Cl)cc2)N(Cc2ccc(Cl)cc2)C(=O)[C@@H]1Cc1ccccc1	11	·	3	·	·	-1	·
CCOC(=O)[C@]12CCCC=C1N(CCc1ccc(OC)c(OC)c1)C(=O)[C@H](CC(=O)N1CCCC1)C2	33*	·	·	·	·	·	-23
SMILES	CCHF vOTU inh-1	RecA splice inh	GDH-TPI counter	SARS 3CLpro inh	DUSP3 inh	FBA Mtb inh	CCHF vOTU inh-2
Cc1ccccc1-c1cc2nc(OCC3CCCO3)n(C)c(=O)c2s1 (configuration not stated)	2	·	4	·	·	-2	·
Cc1ccc(S(=O)(=O)N2CCOCC2)cc1NS(=O)(=O)c1ccc(F)c(F)c1	20	·	3	·	·	2	·
Cc1nnc(N/N=C/c2ccc([N+](=O)[O-])cc2)n1N	122*	4	13	-2	16	-26	-6
Cc1nnc(N/N=C/c2ccc(Br)cc2)n1N	94*	-10	-15	4	6	-44	-13
O=C1c2ccccc2C(=O)N1CCc1ccccn1	2	0	1	0	8	3	·
Cc1cc(C)n2c(Br)c(CN3CC4CC(C3)c3cccc(=O)n3C4)nc2n1 (configuration not stated)	4	-3	11	0	4	0	·
Oc1ccc(CNc2ccccc2F)c2cccnc12	14	-3	2	-3	17	-1	·
O=C(CCNC(=O)c1ccc(Br)cc1)NC1CCCCCC1	37*	·	17	·	·	6	-3
COC(=O)C1=C(C)N(Cc2ccccc2C(F)(F)F)C(=NCc2ccc3c(c2)OCO3)NC1c1ccccc1C(F)(F)F (configuration not stated)	8	·	·	·	·	·	·
O=C1C(N2CCOCC2)=C(n2nnc3ccccc32)C(=O)c2ccccc21	104*	26	14	4	0	1	98*
COC(=O)c1sccc1NC(=O)Cc1ccc(OC)cc1	2	2	9	-4	-2	-1	·
Cc1ccc(C)c(OCCC(=O)OCC(=O)NCc2ccc(F)cc2)c1	-1	1	2	2	-16	-2	·
Cc1ccccc1C(=O)NC1CCCCN(Cc2cccc(F)c2)C1=O (configuration not stated)	-6	·	·	·	·	·	·
Cc1ccc(-c2ccc(=O)[nH]n2)cc1	14	0	1	-5	22	1	·
CCN(C1CCCCC1)S(=O)(=O)CCNC(=O)c1ccc2c(c1)OCO2	2	0	12	·	·	8	·
COC(=O)CCC[C@H](C)[C@@H](NS(=O)(=O)c1ccc(C)cc1)C(C)(C)C	9	·	·	·	·	·	·
CCc1ccc(/C=c2\s/c(=C\C(=O)C(C)(C)C)[nH]c2=O)cc1	36*	13	7	-3	-2	-4	8
COC(=O)C1=CN(Cc2ccc(F)cc2)C=C(C(=O)OC)C1c1ccc(O)c(OC)c1	-7	-2	14	2	-25	6	·
Cc1ccc(-n2nc(C)c3c(C)c(CCC(=O)NCCCOC(C)C)c(C)nc32)cc1	-2	-1	10	3	6	25	·
Nc1nc(Nc2ccccc2)n[nH]1	32*	-5	-3	-1	27	2	-22
COc1cccc(C2NC(=S)NC(C)=C2C(C)=O)c1 (configuration not stated)	6	·	·	·	·	·	·
O=S(=O)(O)c1cc(Cl)cc(N=Nc2ccc(O)cc2O)c1O	31*	·	13	·	·	-10	8
